56 molecules from ChEMBL document CHEMBL3433997, “St. Jude Leishmania screening dataset” (2016) can be followed below.

Assay type in all cases: functional
The target in assay [1] is Solute carrier family 2, facilitated glucose transporter member 1 (Homo sapiens) (UniProt P11166). The experiment in a line: ST_JUDE_LEISH: Cytotoxicity at 2uM final concentration against transgenic Leishmania Mexicana promastigotes LmGLUT1 that are glucose transport deficient and complemented with the human glucose transporter GLUT1. Activity is measured by DNA content using SYBR green in vitro.

For assay [2], the target named is Hexose transporter 1 (Plasmodium falciparum) (UniProt O97467). Put plainly: ST_JUDE_LEISH: Cytotoxicity at 2uM final concentration against transgenic Leishmania Mexicana promastigotes LmPfHT that are glucose transport deficient and complemented with the Plasmodium falciparum hexose transporter. Activity is measured by DNA content using SYBR green in vitro.
The target of assay [3] is Glucose transporter (Leishmania mexicana) (UniProt O61059). The experiment in a line: ST_JUDE_LEISH: Cytotoxicity at 2uM final concentration against transgenic Leishmania Mexicana promastigotes LmGT2 that are glucose transport deficient and complemented with the L. Mexicana glucose transporter 2. Activity is measured by DNA content using SYBR green in vitro.

Sequence of Solute carrier family 2, facilitated glucose transporter member 1 (Homo sapiens) (P11166 whole entry): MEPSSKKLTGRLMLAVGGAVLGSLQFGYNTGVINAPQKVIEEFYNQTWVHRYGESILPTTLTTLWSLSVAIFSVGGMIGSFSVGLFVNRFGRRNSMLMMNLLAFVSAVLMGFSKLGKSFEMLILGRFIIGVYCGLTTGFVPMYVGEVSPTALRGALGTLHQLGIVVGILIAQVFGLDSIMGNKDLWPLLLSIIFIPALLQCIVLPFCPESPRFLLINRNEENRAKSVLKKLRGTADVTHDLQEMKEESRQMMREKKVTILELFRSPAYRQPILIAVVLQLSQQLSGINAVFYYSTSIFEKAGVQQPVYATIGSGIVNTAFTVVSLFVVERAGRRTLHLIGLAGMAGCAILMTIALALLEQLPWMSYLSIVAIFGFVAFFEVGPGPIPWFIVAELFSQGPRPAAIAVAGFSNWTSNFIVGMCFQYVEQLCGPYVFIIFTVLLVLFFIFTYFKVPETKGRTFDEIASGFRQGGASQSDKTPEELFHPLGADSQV

The term inhibition denotes the drop in the measured response relative to a control, in per cent. For the molecule `Cc1cnc(NCC2CCCCC2)nc1NCC(=O)Nc1ccccc1`, the inhibition came out at 4.2% in assay [1], 4.34% in assay [2] and 6.18% in assay [3].

With `O=C(/C=C/c1ccc(Cl)c(Cl)c1)NCCCCCN1CCC(C(=O)Nc2ccc(Cl)cc2)CC1`, the inhibition is 1.92% in assay [1], 0.72% in assay [2] and 2.78% in assay [3].

`CN(Cc1ccc(C#N)cc1)C1CCN(c2cc(NC(=O)c3cccc(F)c3)ccn2)CC1`: the inhibition was -1.86% in assay [1], -1.81% in assay [2] and 0.96% in assay [3].

As for `CC(Nc1nncc(-c2cccc(F)c2)n1)c1ccc(F)cc1` (stereo not drawn), the inhibition in assay [1] stood at 11.7%; in assay [2], 9.2%; in assay [3], 10.7%.

For `CCCNC(=O)c1ccc(N2CCC(c3ccccc3C)CC2)nc1`, the inhibition turned out to be 0.89% in assay [1], 0.25% in assay [2] and 0.97% in assay [3].

Regarding `O=S(=O)(c1ccccc1)C1CC1`, the inhibition in assay [1] is 1.39%; in assay [2] it was 0.38%; in assay [3], -0.5%.

Consider `COc1ccc(Nc2nc(NCc3ccc(-n4ccnc4)cc3)cc(-c3ccc(OC)cc3)n2)cc1`, for which the inhibition in assay [1] came out at 3.31%; in assay [2] it was 2.46%; in assay [3] it was 3.46%.

Turning to `COc1ccc2ncc(Cl)c(CCN3CCC(NCc4ccc5c(n4)NC(=O)CO5)CC3)c2c1`, the inhibition is 7.95% in assay [1], 5.92% in assay [2] and 6.59% in assay [3].

`CN1CCc2ccc(NC(=O)Nc3ccc(Cl)c(Cl)c3)cc2C1`: the inhibition was determined as 4.69% in assay [1], 3.67% in assay [2] and 3.54% in assay [3].

Turning to `CC(C)(C)OC(=O)NCc1ccc(Nc2nnc(-c3ccc(OCC(=O)NC[C@@H]4CC[C@H]5C[C@@H]4C5(C)C)c([N+](=O)[O-])c3)o2)cc1`, the inhibition in assay [1] was 2.01%; in assay [2], 2.91%; in assay [3], 0.68%.

`CCCCCCN1CCC(NCc2cccc(C(F)(F)F)c2)CC1`: the values for the inhibition in assay [1], in assay [2] and in assay [3] were 9.06%, 12.2% and 6.27%, respectively.

With `O=C(NCCc1ccccc1F)c1cc(Br)cc(N2CCN(c3ccncc3)CC2)c1`, the inhibition in assay [1] was 0.33%; in assay [2] it was 2.34%; in assay [3], -0.08%.

For `Cc1n[nH]c2ccc(-c3cc(OC[C@@H](N)Cc4ccccc4)cnc3-c3cc4ccccc4s3)cc12`, the inhibition in assay [1] came out at 8.58%; in assay [2], 3.69%; in assay [3] it was 2.02%.

With `CN1CCCc2cc(NC(=O)c3cc(-c4ccc(Cl)cc4)cs3)ccc2C1`, the inhibition in assay [1] came out at 2.24%; in assay [2] it was 0.77%; in assay [3], 1.79%.

`COc1ccc(S(=O)(=O)NC2CCN(c3ccnc4cc(Cl)ccc34)C2)cc1` (stereo not drawn): the inhibition in assay [1] is 4.03%; in assay [2], 1.1%; in assay [3], 0.63%.

In the case of `COc1ccc(NS(=O)(=O)c2ccc(C(=O)Nc3ccc(C(F)(F)F)cc3)cc2)cc1N1CCN(CC2CC2)CC1`, the inhibition in assay [1] was 0.55%; in assay [2], 0.6%; in assay [3] it was -7.4%.

As to `Cc1n[nH]c2cc(Nc3ccnc(Nc4cccc(CN5CCOCC5)c4)n3)ccc12`, the inhibition in assay [1] was determined as 7.68%; in assay [2], 6.54%; in assay [3] it was 3.19%.

For `CC1CCc2sc(-c3nnc(SC(C)C(=O)N4CCCC4)o3)cc2C1` (stereo not drawn), the values for the inhibition in assay [1], in assay [2] and in assay [3] were 2.14%, 1.29% and -4.77%, respectively.

`O=S(=O)(NCCN1CCCC1)c1ccc(-c2cccc(CNCc3ccccc3)c2)s1`: the inhibition in assay [1] is -2.31%; in assay [2], -2.12%; in assay [3], -2.89%.

`CCOC(=O)c1ccc(N=C2SC(=Cc3cc(Br)ccc3O)C(=O)N2C)cc1`: the inhibition in assay [1] amounted to 3.33%; in assay [2], 1.81%; in assay [3] it was 3.81%.

As for `CC(C)CC(=O)N1CCNC[C@@H]1C(=O)NCc1ccc(Cl)c(Cl)c1`, the inhibition stood at 2.93% in assay [1], 1.04% in assay [2] and 3.02% in assay [3].

As for `COc1ccc(CCC(C)N2CC(N)C(c3cn(C)c4cnccc34)C2)cc1` (stereo not drawn), the inhibition in assay [1] is 9.7%; in assay [2], 9.62%; in assay [3], 7.69%.

Turning to `CC1(C)N=C(N)N=C(N)N1c1cccc(Cl)c1`, the results for the inhibition in assay [1], in assay [2] and in assay [3] were 0.67%, -0.19% and 2.95%, respectively.

Take `O=C(/C=C/c1ccc(-c2nc3ccc(Cl)cc3[nH]2)cc1)NCc1cccc(F)c1`: the inhibition turned out to be 4.5% in assay [1], 4.66% in assay [2] and 4.07% in assay [3].

Take `O=C(NCc1ccccc1)NC1CCN(c2ccnc3cc(Cl)ccc23)C1` (stereo not drawn): the results for the inhibition in assay [1], in assay [2] and in assay [3] were -2.48%, 0.99% and 0.94%, respectively.

Turning to `c1cc(CN2CCN(CCN3CCOCC3)CC2)cc(-c2cccc(-c3nc4ccccc4[nH]3)c2)c1`, the inhibition in assay [1] was -0.34%; in assay [2] it was -0.24%; in assay [3] it was -1.97%.

For `N#Cc1cccc(C(=O)N2CCOC(CCN3CCC(c4ccccc4)CC3)(c3ccc(Cl)c(Cl)c3)C2)c1` (stereo not drawn), the inhibition worked out at 4.51% in assay [1], 2.24% in assay [2] and 2.33% in assay [3].

Take `CC(C)(C)N1CCC(N(Cc2ccc(-c3ccc(C(F)(F)F)cc3)cc2)C(=O)Cn2c(CCc3cccc(F)c3F)cc(=O)c3ccccc32)CC1`: the inhibition in assay [1] turned out to be 1.29%; in assay [2], 0.14%; in assay [3], 1.02%.

Consider `CC(C)C[C@H](NC(=O)c1ccc(OCCN2CCOCC2)cc1)C(=O)N[C@H](/C=N/NC(=O)c1ccccc1)CCc1ccccc1`, for which the inhibition in assay [1] came out at 3.15%; in assay [2], 5.83%; in assay [3], 2.03%.

In the case of `COc1cccc(Nc2nc(C)cc(Nc3cccc(C#N)c3)n2)c1`, the inhibition was 17.5% in assay [1], 19.2% in assay [2] and 4.27% in assay [3].

Take `c1ccc(CNCc2cccc(-c3csc(-c4nc5ccccc5[nH]4)c3)c2)cc1`: the inhibition turned out to be 4.56% in assay [1], 5.03% in assay [2] and 3.11% in assay [3].

`CCS(=O)(=O)Nc1ccc2c(c1)/C(=C(/Nc1ccc(CN3CCCCC3)cc1)c1ccccc1)C(=O)N2`: the values for the inhibition in assay [1], in assay [2] and in assay [3] were 83.1%, 89.4% and 82%, respectively.

Regarding `O=C(/C=C/c1ccc(Cl)c(Cl)c1)NCCCCCN1CCC(CCNC(=O)c2snnc2-c2ccccc2)CC1`, the figures for the inhibition in assay [1], in assay [2] and in assay [3] were 0.24%, 4.7% and -0.16%, respectively.

Take `O=C(C=Cc1ccc(Cl)c(Cl)c1)NCCCCCN1CCC(CCCNS(=O)(=O)c2cccc(C(F)(F)F)c2)CC1`: the inhibition in assay [1] was 0.51%; in assay [2], -1.72%; in assay [3] it was 2.46%.

Regarding `O=C(NCCCCN1CCN(c2cccc(Cl)c2Cl)CC1)c1ccc2c(c1)CCN(C1CCC1)CC2`, the inhibition in assay [1] is 1.09%; in assay [2], -1.47%; in assay [3] it was -0.46%.

As for `COc1ccc(-n2cc(C(=O)c3cc(Br)ccc3O)cc(C#N)c2=O)cc1Cl`, the inhibition came to 3.4% in assay [1], 1.9% in assay [2] and 0.95% in assay [3].

On to `CCC1CN2CCc3c([nH]c4ccccc34)C2CC1CC1=NCCc2c1[nH]c1ccccc21` (stereo not drawn), for which the inhibition was determined as 1.78% in assay [1], 3.33% in assay [2] and 2.74% in assay [3].

Take `CCN(CC)CC(O)CNc1c2ccc([N+](=O)[O-])cc2nc2cc(OC)c(OC)cc12` (stereo not drawn): the inhibition stood at 69% in assay [1], 71.7% in assay [2] and 42% in assay [3].

As for `O=C(c1cccs1)N1N=C(c2cccs2)CC1c1cccc([N+](=O)[O-])c1` (stereo not drawn), the inhibition in assay [1] was 8.21%; in assay [2], 5.4%; in assay [3], 7.21%.

Consider `COc1cccc([C@@H](CC(=O)Nc2cc(C(F)(F)F)ccc2OC)Nc2ccc(C#N)c3ccccc23)c1`, for which the inhibition in assay [1] stood at 7.27%; in assay [2], 5.34%; in assay [3] it was 4.83%.

With `CN1CCC(N2CCN(CCOc3cc(NC(=O)/C=C/c4ccccc4Cl)ccc3Br)CC2)CC1`, the inhibition in assay [1] was 0.25%; in assay [2], 2.87%; in assay [3], -1.82%.

For `COc1ccc(-c2cnc3ccc(NCCCO)nn23)cc1OC`, the values for the inhibition in assay [1], in assay [2] and in assay [3] were -0.63%, 0.58% and 1.14%, respectively.

For the molecule `Cc1ccccc1C1CCN(C2CCC(NC(=O)/C=C/c3cccc(Cl)c3F)CC2)CC1` (stereo not drawn), the inhibition in assay [1] is 3.45%; in assay [2], 1.79%; in assay [3], 1.85%.

In the case of `CC1(C)NC(N)=NC(=N)N1OCCCCOc1ccccc1`, the results for the inhibition in assay [1], in assay [2] and in assay [3] were -2.95%, 0.84% and -0.45%, respectively.

Regarding `O=C(/C=C/c1ccc(Cl)c(Cl)c1)NCCCCCCN1CCCN(C(=O)Nc2cccc(C(F)(F)F)c2)CC1`, the inhibition in assay [1] is 5.59%; in assay [2], 4.35%; in assay [3] it was 0.59%.

As to `CC(C)C(=O)n1ncc2c3c(N)nc(N)nc3ccc21`, the values for the inhibition in assay [1], in assay [2] and in assay [3] were -0.81%, -1.08% and -0.01%, respectively.

On to `CN(C)C(=O)CC(=O)NCc1cccc(Cl)c1`, for which the inhibition is 6.99% in assay [1], 6.27% in assay [2] and 7.23% in assay [3].

As to `CN1CCN(c2cc3c(cc2Cl)CCN3C(=O)Nc2ccc(NC(=O)c3ccc(C(F)(F)F)cc3)cc2)CC1`, the inhibition in assay [1] was found to be 3.11%; in assay [2], 8.45%; in assay [3], 1.98%.

As to `O=C(/C=C/c1ccc(Cl)c(Cl)c1)NCCCCCN1CCC(c2c[nH]c3ccccc23)CC1`, the inhibition in assay [1] stood at 1.33%; in assay [2] it was 4.32%; in assay [3], 3.63%.

For `O=C(Nc1ccccc1)c1c[nH]cn1`, the results for the inhibition in assay [1], in assay [2] and in assay [3] were 0.43%, 2.14% and -0.23%, respectively.

As for `Cc1ccc(NC(=O)Nc2ccc(Br)cc2)cc1OCCN(C)C`, the inhibition turned out to be 5.98% in assay [1], 3.65% in assay [2] and 2.82% in assay [3].

As for `Cc1nc(-c2ccc(-c3ccc(NC(=O)Nc4ccc(I)c(OCCN(C)C)c4)cc3)c(C)c2)no1`, the results for the inhibition in assay [1], in assay [2] and in assay [3] were 7%, 5.44% and 3.02%, respectively.

Regarding `CC1(C)NC(N)=NC(=N)N1OCc1cc(Cl)c(Cl)cc1CON1C(=N)N=C(N)NC1(C)C`, the inhibition in assay [1] stood at 3.89%; in assay [2] it was 2.37%; in assay [3], 0.54%.

For `COc1ccc(C2N=C(N)N=C(N)N2OCc2ccccc2)cc1OC` (stereo not drawn), the inhibition is 0.67% in assay [1], 2.45% in assay [2] and 2.49% in assay [3].

For the molecule `Cc1cc(F)ccc1C1CCN(CCCCNC(=O)c2ccc(NC(=O)c3ccc(Cl)cc3)cc2)CC1`, the inhibition is 1.66% in assay [1], 0.36% in assay [2] and 0.87% in assay [3].

As for `Cc1ccccc1C1CCN(C2CCC(NC(=O)/C=C/c3ccc(OC(F)(F)F)cc3)CC2)CC1` (stereo not drawn), the inhibition in assay [1] was -0.78%; in assay [2], -1.35%; in assay [3] it was 0.34%.
